Drawing on PubChem BioAssay (NCI), this text covers growth for 39 molecules.

This is part of a sample that, as a whole, favours compounds with a hit. Of some 83,000 tested, about 20% had one in any assay.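 The endpoint reported here, percent growth, reads 100 for growth as untreated, 0 for no net growth and -100 for all cells dead.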 Values without a mark were called inactive. Activity calls are given as the source filed them. The calls were made as follows: active = growth percent below 10; inactive = the rest.

The test system of one assay is UACC-62 melanoma. Description: NCI-60 one-dose screen, 48 h (100 = growth as untreated, 0 = no growth, -100 = all killed). The conditions noted are these: 10 µM unless noted.
Consider `Cc1nc([P+](c2ccccc2)(c2ccccc2)c2ccccc2)c(Sc2sc(-c3ccccc3)nc2[P+](c2ccccc2)(c2ccccc2)c2ccccc2)o1`, for which the growth is 19.2%.

On to `O=C1NC(=Nc2ccc(S(=O)(=O)Nc3nccs3)cc2)S/C1=C\c1coc2ccccc2c1=O`, for which the growth was 99.5%.

On to `Cc1ccc(Sc2sc(-c3ccccc3)nc2[P+](c2ccccc2)(c2ccccc2)c2ccccc2)cc1`, for which the growth was -33.7% (active).

As for `Clc1ccccc1-c1nc(Nc2nc3ccccc3s2)nc(C(Cl)(Cl)Cl)n1`, the growth is 48.1%.

The next assay relates to SK-MEL-28 melanoma. Described as above. The conditions noted are these: 10 µM unless noted.
`O=C1/C(=C\c2ccc(Br)o2)SC(=S)N1CCc1ccc(O)cc1`: the growth is 55.3%.

With `N#CC1=C(N)Oc2ccc3ccccc3c2C1c1ccccc1` (stereo not drawn), the growth is 54.6%.

Consider `N#CC1=C(N)Oc2ccc3ccccc3c2C1c1ccccc1Cl` (stereo not drawn), for which the growth was 61.1%.

With `CCSc1sc(-c2ccc(C)cc2)nc1[P+](c1ccccc1)(c1ccccc1)c1ccccc1`, the growth was 15.2%.

For the molecule `Fc1ccc2nc(-c3cc(-c4ccc5c(c4)OCO5)n[nH]3)[nH]c2c1`, the growth was 75.3%.

Regarding `CC(=O)c1c(C)[nH]c(-c2nc3ccc(N4CCN(C)CC4)cc3[nH]2)c1-c1ccc2c(c1)OCCO2`, the growth was 50.8%.

As for `COc1cc2nc(Cl)nc(Nc3cccc(C(=O)/C=C/c4ccc(Br)cc4)c3)c2cc1OC`, the growth is 92.7%.

Regarding `COc1c(N)c2c(c([N+](=O)[O-])c1OC)C(=O)OC2`, the growth was 108%.

With `N#C/C(=C\c1ccc(-c2cccc(C(F)(F)F)c2)o1)c1nc(-c2ccco2)cs1`, the growth was 97.7%.

For the molecule `C=C(C)[C@@H]1CC[C@]2(CN)CC[C@]3(C)[C@H](CC[C@@H]4[C@@](C)(CCCN)[C@H](C(=C)C)CC[C@]43C)[C@@H]12`, the growth was 100%.

`Nc1ccccc1NC(=O)c1ccc(CN2CCC/C(=C\c3ccccn3)C2=O)cc1`: the growth is 16.3%.

On to `O=c1c2sc3ncc(Br)cc3c2ncn1-c1cccc(Cl)c1`, for which the growth is 78%.

Regarding `CCN1CCN(C(=O)[C@]23CCC(C)(C)C[C@@H]2C2=CC[C@@H]4[C@@]5(C)C/C(=C/c6ccncc6)C(=O)C(C)(C)[C@@H]5CC[C@@]4(C)[C@]2(C)CC3)CC1`, the growth was -82.5% (active).

With `Cc1ccc(-c2nc([P+](c3ccccc3)(c3ccccc3)c3ccccc3)c(N3CCOCC3)o2)cc1`, the growth was 29.9%.

Consider `CCCCn1c(-c2ccc(O)cc2)cn2c3c(=O)[nH]c(=O)n(C)c3nc12`, for which the growth was 74.7%.

On to `CN(C)CCCC1(c2ccc(F)cc2)OCc2cc(-c3ccc(C(F)(F)F)nc3)ccc21` (stereo not drawn), for which the growth is 81%.

`Nc1c2c(nc3ccc(Cl)cc13)CC(c1ccc(O)cc1)CC2=O` (stereo not drawn): the growth was 57%.

For `N#Cc1c(-c2ccco2)nc2c(c(-c3ccccc3)nn2-c2ccccc2)c1-c1ccc(O)cc1`, the growth is 74.7%.

Turning to `COc1ccc(OC)c(-c2c(C#N)c(-c3ccco3)nc3c2c(-c2ccccc2)nn3-c2ccccc2)c1`, the growth was 106%.

As to `N#CC1=C(N)Oc2c(c(N)nn2-c2ccccc2)C1c1ccc(Cl)cc1` (stereo not drawn), the growth was 100%.

For `O=C(O)c1cccc2c1Cc1cc([N+](=O)[O-])ccc1-2`, the growth was 108%.

For the molecule `CCN1CCN(C(=O)[C@]23CCC(C)(C)C[C@H]2C2=CC[C@@H]4[C@@]5(C)CC/C(=N/O)C(C)(C)[C@@H]5CC[C@@]4(C)[C@]2(C)CC3)CC1`, the growth is 73.2%.

Consider `Cc1ccc(NC2CC(=O)N(c3c(C)cc(C)cc3C)C2=O)c(C)c1` (stereo not drawn), for which the growth is 109%.

For `NCCNc1nc(-c2ccccc2)nc2nc(-c3ccccc3)oc12`, the growth is 103%.

In the case of `CCCCCC1CCCCN1C(=O)OCC` (stereo not drawn), the growth is 106%.

Consider `COc1ccc(-c2cc(/C=C/C(=O)c3ccc(N)cc3)[nH]n2)cc1`, for which the growth was 34.6%.

As to `COc1ccc2nc(-c3cc(-c4cc(OC)c(OC)c(OC)c4)n[nH]3)[nH]c2c1`, the growth is -17.6% (active).

With `COc1ccc(/C=C(\C#N)c2cc3ccccc3n2S(C)(=O)=O)cc1`, the growth is 82.5%.

For `CC1c2ccccc2N(S(=O)(=O)c2ccccc2)C1C` (stereo not drawn), the growth is 92.1%.

For the molecule `CC1(C)CC[C@]2(C(=O)NCCNCCN)CC[C@]3(C)C(=CC[C@@H]4[C@@]5(C)CCC(=O)C(C)(C)[C@@H]5CC[C@]43C)[C@@H]2C1`, the growth is 38.6%.

On to `C=C(C)[C@@H]1CC[C@]2(C)[C@H](CC[C@@H]3[C@H]4[C@H]5OC[C@@]4(CCC5(C)C)CC[C@]32C)[C@@]1(C)CCCN`, for which the growth was 34.7%.

As for `COc1cc2nc(Cl)nc(Nc3cccc(C(=O)/C=C/c4ccc(F)cc4)c3)c2cc1OC`, the growth is 62.6%.

For `CC[C@H](CC[C@@H](C)[C@H]1CC[C@H]2[C@@H]3/C(=C/c4cccnc4)C(=O)C4=CC(=O)CC[C@]4(C)[C@H]3CC[C@]12C)C(C)C`, the growth was 75.7%.

Regarding `COc1ccc(CCN2C(=O)C(C)(C)SC2=S)cc1OC`, the growth is 102%.

Take `C=C(C)[C@@H]1CC[C@]2(C(=O)N3CCN(C)CC3)CC[C@]3(C)[C@H](CC[C@@H]4[C@@]5(C)C/C(=C/c6ccc(C(F)(F)F)cc6)C(=O)C(C)(C)[C@@H]5CC[C@]43C)[C@@H]12`: the growth was 104%.

With `Cc1nc([P+](c2ccccc2)(c2ccccc2)c2ccccc2)c(Sc2sc(-c3ccccc3)nc2[P+](c2ccccc2)(c2ccccc2)c2ccccc2)o1`, the growth is 54.5%.

Take `O=C1NC(=Nc2ccc(S(=O)(=O)Nc3nccs3)cc2)S/C1=C\c1coc2ccccc2c1=O`: the growth is 111%.

With `Cc1ccc(Sc2sc(-c3ccccc3)nc2[P+](c2ccccc2)(c2ccccc2)c2ccccc2)cc1`, the growth is 25.5%.

Regarding `Clc1ccccc1-c1nc(Nc2nc3ccccc3s2)nc(C(Cl)(Cl)Cl)n1`, the growth is 51.3%.
